# Assay outcomes: PubChem, National Center for Advancing Translational Sciences (NCATS)
# FLuc modulator: counter-screen for miR-21 project: firefly luciferase inhibitors or activators | P08659 | 360,000 tested, 6.9% active | purified FLuc, Km substrates, luminescence inhibition | Potency, µM (highest dose often 57.5 µM), for the others: at the top dose activity change, negative = inhibition, usual class: inhibitors | AID 588342;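 further: plate controls were vehicle for no effect and reference inhibitor for full effect; nearly all actives have a fitted effect of over 55% in size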
# Target sequence (P08659 whole entry, looked up): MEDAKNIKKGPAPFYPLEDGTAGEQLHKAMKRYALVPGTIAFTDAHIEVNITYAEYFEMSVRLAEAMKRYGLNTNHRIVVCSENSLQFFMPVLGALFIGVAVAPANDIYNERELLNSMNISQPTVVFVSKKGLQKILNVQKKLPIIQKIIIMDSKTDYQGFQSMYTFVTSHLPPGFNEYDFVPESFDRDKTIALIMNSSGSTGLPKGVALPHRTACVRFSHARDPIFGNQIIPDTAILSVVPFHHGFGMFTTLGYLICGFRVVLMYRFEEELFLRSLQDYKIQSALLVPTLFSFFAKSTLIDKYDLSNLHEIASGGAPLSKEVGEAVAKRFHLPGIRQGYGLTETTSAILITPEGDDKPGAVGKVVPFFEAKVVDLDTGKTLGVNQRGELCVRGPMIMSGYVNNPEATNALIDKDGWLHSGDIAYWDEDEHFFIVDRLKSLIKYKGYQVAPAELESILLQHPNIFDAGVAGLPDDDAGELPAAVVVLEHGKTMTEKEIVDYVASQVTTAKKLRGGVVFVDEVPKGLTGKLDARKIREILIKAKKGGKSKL
#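 Purified P. pyralis luciferase (10nM final) with 10uM D-luciferin and 10uM ATP (Km levels) in 50mM Tris acetate pH 7.5, 10mM Mg acetate, 0.01% Tween-20, 0.05% BSA; qHTS 6-point titration, ~60 µM downward; luminescence read.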
# Rab9 prom act: Rab9 promoter activation | Huh7 Rab9 promoter-luciferase reporter, luminescence, 24 h | Potency, µM (doses to about 9.22 µM), inactives show at the highest dose activation, negative = inhibition, hits mostly activators | 320,000 tested, 2.8% active; further: % of control where 0% means no effect; nearly all actives have a fitted effect of over 60% in size
#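 Stable Rab9-luc Huh7, 1500 cells/well, 2 h settle; cmpd in DMSO, 24 h, 37 °C/5% CO2; luciferase reagent 10 min RT; luminescence.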
# NPC1 promoter act: NPC1 promoter activation | Huh7 NPC1 promoter luciferase reporter, 24 h | Potency, µM (highest dose often 9.22 µM), for inactives: at the highest dose activation, actives largely listed as activators | 320,000 tested, 2.4% active | AID 485313; further: % of control where 0% means no effect; nearly all actives have a fitted effect of over 60% in size
#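 Huh7 reporter cells (NPC1 promoter driving luciferase) are dosed with compound for 24 h at 37 °C, 5% CO2; luciferase detection reagent is then added and luminescence measured after 10 min at ambient temperature.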
# ELG1 DNA repair: inhibitors of ELG1-dependent DNA repair in HEK293T cells | HEK293T ELG1-luciferase reporter, luminescence, 16 h; DNA damage induced by 5-fluorouridine | Potency, µM (highest dose often 46.1 µM), for inactives: at the highest dose activity change, negative = inhibition, usual class: inhibitors | 330,000 tested, 2.3% active; further: on the % scale 0 is the no-effect control and ±100 the full control effect; nearly all actives have a fitted effect of over 55% in size
#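 Quantitative HTS, concentration-response format. 2,000 cells/well co-treated with 5-fluorouridine and compound, 16 hr in 5% CO2 at 37 °C; ONE-Glo luminescence read after 30 min.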
# ELG1 genotox: inducers of genotoxicity in HEK293T ELG1-luciferase cells; AID 504466; HEK293T ELG1-luciferase reporter, luminescence, 16 h; Potency, µM (doses to about 46 µM), for the others: at the top dose activity change, positive = activation, hits mostly activators; 330,000 tested, 1.3% active; further: % of control where 0% means no effect; nearly all actives have a fitted effect of over 60% in size
#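 Step 1: seed 2,000 HEK293T ELG1-luciferase cells per well. Step 2: add compound or DMSO, incubate 16 hr at 37 °C. Step 3: ONE-Glo, 30 min at room temperature, read luminescence.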
# SMN2 splice enh: SMN2 splice variant enhancement | HEK293 SMN2-luciferase splicing reporter, luminescence, 30-36 h | Potency, µM (top dose mostly 46.1 µM), for the others: at the highest dose activity change, positive = activation, most hits filed as activators | 210,000 tested, 2.8% active; further: % of control where 0% means no effect; nearly all actives have a fitted effect of over 55% in size
#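 HEK293 cells carry an SMN2 minigene-luciferase reporter in which exon 7 inclusion puts luciferase in frame. Cells were seeded at 2000 cells/well, attached for 10-12 hours, then exposed to compounds for 30-36 hours at 37C before ONE-Glo luminescence.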
# * hit, by the source's call; ? = inconclusive; · = not tested or not shown; [ ] = dose if it differs, or a comment. Shown are actives, neighbours in structure and some others; about 9.2% of the full set was active somewhere. The call rests on the fitted dose curve; in most records, active means well fitted curve in the direction sought with a large enough effect; inconclusive means small, poorly fitted or top-dose-only effect, or another doubt; inactive means no such curve, though single readings can be large; an effect the other way counts as inactive or inconclusive. Potency means the concentration at half of the fitted maximal effect.
SMILES,FLuc modulator,Rab9 prom act,NPC1 promoter act,ELG1 DNA repair,ELG1 genotox,SMN2 splice enh
COc1ccc(/C=C/C(=O)NCC2COc3ccccc3O2)c(OC)c1 (stereo not given),23.9µM*,4.1%,11.9%,-7.5%,1.7%,12.2%
COc1ccc(N2CCN(C(=O)c3cnn(-c4ccc(F)cc4)c3-n3cccc3)CC2)cc1,0.5%,·,·,·,·,·
CCOC(=O)c1[nH]c(C)c(C(=O)NCc2ccc(C)cc2)c1C,2.9%,-2.4%,-0.8%,-2.5%,0.9%,11.0%
Cc1ccc(C)c(N2CCN(C(=O)CCc3nnc4n(C)c(=O)c5ccccc5n34)CC2)c1,-2.3%,·,·,·,·,-2.2%
CCOc1ccc(/C=N/NC(=O)Cc2cccs2)cc1,16.9µM*,?,?,?,?,·
COc1ccc(OC)c(NC(=O)c2c(NCc3cccs3)sc3c2CCCCC3)c1,-17.5%,·,·,·,·,·
Cc1ccc(/C=C(\C#N)c2nc3ccccc3[nH]2)s1,4.78µM*,0.355µM*,0.794µM*,?,?,?
Cc1csc(NC(=O)c2cc3c(s2)CCC3)n1,0.849µM*,?,0.631µM*,?,?,0.794µM*
CC(C)(C)c1cc(CCC(=O)NNC(=O)c2ccncc2)cc(C(C)(C)C)c1O,?,-2.7%,-0.4%,21.0%,0.9%,·
O=C(c1ccccc1F)N1CCc2ccccc21,0.1%,-0.9%,-2.8%,1.7%,-4.1%,2.1%
CC(C)n1cnc(S(=O)(=O)N2CCCC(C(=O)NCc3ccccc3Cl)C2)c1 (stereo not given),-4.0%,·,·,·,·,·
C=CCn1c(=NC(=O)c2cc(-c3cccs3)nc3ccccc23)sc2cc(S(N)(=O)=O)ccc21,5.2%,-5.3%,-11.1%,18.4µM*,-12.0%,?
Cc1ccccc1C(=O)O/N=C(\N)c1ccccc1,0.169µM*,0.794µM*,3.55µM*,?,1.64µM*,·
Cc1c(NC(=O)c2cc(-c3ccccc3)nc3ccccc23)c(=O)n(-c2ccccc2)n1C,·,·,·,5.8µM*,-4.1%,·
COc1cccc(-n2cc(C(=O)NCc3ccc(C)cc3)c3ccccc3c2=O)c1,1.7%,·,·,·,·,·
CSc1nc(N)nc2c1ncn2CC(=O)NCc1ccccc1,·,·,·,-11.8%,-4.0%,·
CCOc1ccc(NS(=O)(=O)c2ccc(C(=O)N3CCN(c4ncccn4)CC3)cc2)cc1,-12.3%,-3.7%,-7.2%,7.3µM*,-12.0%,-83.0%
Cc1nc2ccc(NC(=O)c3ccccc3)cc2s1,19µM*,2.82µM*,2.82µM*,?,?,22.4µM*
Nc1nc(-c2cc3ccccc3o2)cs1,4.26µM*,2µM*,2.24µM*,?,?,·
Cc1cc(C)c(-n2c(SCC(=O)N3CCOCC3)n[nH]c2=O)c(C)c1,-0.5%,6.2%,5.3%,-8.0%,-3.1%,·
N#Cc1cccc(NCC(=O)Nc2ccc3c(c2)OCCO3)c1,6.01µM*,0.398µM*,0.631µM*,?,2.31µM*,12.6µM*
Nc1cc(C(=O)O)c(N)c2c1C(=O)c1ccccc1C2=O,19µM*,0.4%,1.4%,?,-0.1%,·
COc1cc(C2Nc3ccc4ncccc4c3C3=C2C(=O)CC(C)(C)C3)cc(OC)c1O (stereo not given),-1.9%,-11.1%,-1.0%,?,?,28.2µM*
CC(C)(C)n1ncc2c(=O)n(Cc3c(F)ccc(Cl)c3Cl)cnc21,13.5µM*,·,·,·,·,·
CC(C)(C)N1C(=O)c2ccc(C(=O)O)cc2C1=O,4.5%,-0.3%,0.1%,-6.9%,-0.3%,-6.1%
SMILES,FLuc modulator,Rab9 prom act,NPC1 promoter act,ELG1 DNA repair,ELG1 genotox,SMN2 splice enh
COC(=O)c1ccc(N/C(C)=C/C(=O)c2ccc(C)o2)cc1,12µM*,1.2%,0.0%,?,17.6%,20.0%
COc1ccc(-c2cc(C(=O)N3CCCCC3C)no2)cc1OC (stereo not given),-15.4%,·,·,·,·,7.7%
Nc1ccc2nc(-c3ccccn3)[nH]c2c1,13.5µM*,?,?,?,11.2%,15.8µM*
O=C(OCC(=O)N1CCOCC1)c1ccc(Cl)cc1[N+](=O)[O-],-7.3%,-5.1%,10.2%,3.0%,0.0%,·
COC(=O)c1c(NC(C)=O)sc(C(=O)Nc2ccccc2F)c1C,-0.1%,?,?,?,?,7.08µM*
O=c1c2c3c(sc2nc2n1CCCC2)CCC3,-0.4%,6.5%,1.9%,4.5%,3.2%,12.7%
C/C(N)=C(/C#N)C(=O)CSc1ccc2c(c1)OCCO2,12µM*,2.82µM*,3.16µM*,?,?,12.6µM*
NC(=O)c1ccccc1N/C=C1\CCCCC1=O,-10.3%,-3.1%,4.6%,24.6%,9.9%,8.7%
Oc1ccccc1/C=N/Nc1cccc2cccnc12,1.51µM*,13.1%,?,?,?,?
N/C(=N\OC(=O)c1ccc(Cl)cc1)c1ccccn1,0.0757µM*,1.41µM*,0.562µM*,?,?,7.08µM*
O=C1O/C(=C/c2ccccc2)N=C1c1ccccc1,2.69µM*,-0.2%,-0.7%,0.6%,-0.5%,6.8%
CC(C)C(NC(=O)c1c(F)cccc1F)C(=O)N1CCN(c2ccccc2F)CC1 (stereo not given),2.4%,-5.1%,-4.4%,-1.6%,0.0%,·
O=C(O)CC1(CC(=O)Nc2cccc(C(=O)O)c2)CCCC1,?,14.5%,22.6%,?,12.5%,·
COc1cc(O)c(C(=O)/C=C/c2ccccc2)c(OC)c1,10.7µM*,15.5%,4.3%,?,5.5%,-29.9%
CCCCn1c(N)c(N(CCOC)C(=O)COC(=O)CCOc2ccc(C)cc2)c(=O)[nH]c1=O,0.5%,-3.1%,-2.6%,1.7%,-2.3%,·
Cc1ccc(C(CC(=O)Nc2cc(C)cc(C)c2)N2Cc3ccccc3C2=O)cc1 (stereo not given),-10.1%,·,·,·,·,·
COc1cccc(-c2cc(C(=O)Nc3c(C)nn(Cc4ccccc4)c3C)no2)c1,0.6%,-12.9%,-5.1%,20.6µM*,-19.7%,-55.0%
COc1ccc(/C=C/C(=O)c2ccc([N+](=O)[O-])o2)cc1OC,-7.8%,-38.8%,-36.5%,11.6µM*,?,·
CN(CC(=O)Nc1ccc(F)c(F)c1F)C(=O)c1cc(-c2ccncc2)nc2ccccc12,2.3%,-5.3%,-0.9%,23.1µM*,-6.6%,·
CC(C)(C)NC[C@@H](O)COc1ccccc1C1CCCC1,·,·,·,·,·,-4.7%[20.6 µM]
Cc1cc(Cl)ccc1OCC(=O)Nc1cccnc1,13.5µM*,-6.5%,5.1%,?,?,·
O=C(NCCc1ccccc1)c1ccc(CSc2nc3cccnc3n2Cc2ccc(F)cc2)cc1,-11.4%,·,·,·,·,·
Cc1ccc(NC(=S)N/C(=N/S(=O)(=O)c2ccccc2)c2ccccc2)cc1,10.7µM*,2.5%,8.6%,?,23.1µM*,-1.1%
Cn1cc(C(=O)NCc2ccccc2Cl)c(=O)c2cc(S(=O)(=O)N3CCCCCC3)ccc21,2.0%,·,·,·,·,8.1%
